Here are results for 24 compounds from PubChem BioAssay (NCATS).

For assay [1], the system named is Zika virus NS2B-NS3 protease (unlinked complex). The assay can be described thus: Primary screen GU Rhodamine qHTS for Zika virus inhibitors: Unlinked NS2B-NS3 protease assay (AID 1347159). Further: nearly all actives have a fitted effect of over 60% in size. In short, it runs like this:
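Percent inhibition came from the 15-min rise in Rhodamine110 fluorescence (1.5 microM substrate, ~15% conversion), normalized to no-inhibitor and no-enzyme wells and Hill-fitted. Unlinked protease, 25 nM, pH 8.0 Tris buffer; compounds up to 114 microM, 15-min preincubation.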

Assay [2] relates to Zika virus NS2B-NS3 protease (linked construct). In words: Primary screen NINDS Rhodamine qHTS for Zika virus inhibitors (AID 1347160). Further: nearly all actives have a fitted effect of over 55% in size. In short, it runs like this:
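Rhodamine110-peptide cleavage (1.5 µM substrate) by 25 nM linked NS2B-NS3 enzyme at pH 8.0 (Tris, Tween 20), after 15 min RT preincubation with compounds; 15-min fluorescence change normalized to controls and Hill-fitted.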

Results filed as inconclusive are left out. Unmarked numbers belong to inactive results. Active and inactive are the calls of the source. The call rests on the fitted dose curve; in most records, active means well fitted inhibition curve with a large enough effect; inconclusive means small, poorly fitted or top-dose-only effect; inactive means no such curve, though single readings can be large or run the other way. *1 amine or outer side, *2 acyl side, *3 side chain or, on linkers, in order; H or OH if unused. Where a SMILES comes first, the peptide text is derived from it. Bridges are numbered along the chain shown (N, C = ends). X6 = O=C(CCC[*:2])[*:1]
On the % scale 0 is the no-effect control and ±100 the full control effect.

For `CC1CCC2C(C(=O)O)=CC3C(O)C(C)(C)CC123` (stereo not drawn), the Potency entry in assay [1] and in assay [2] was “inactive” in each case.

In the case of `CC[C@H](C)[C@@H]1NC(=O)[C@H](Cc2ccc(OC)cc2)NC(=O)CCCSC[C@@H](C(=O)N2CCC[C@H]2C(=O)N[C@@H](CC(C)C)C(=O)NCC(N)=O)NC(=O)[C@H](CC(N)=O)NC(=O)[C@H](CCC(N)=O)NC1=O` (Y(Me)IQNCPLG-NH2; linker N-5 via X6), the Potency result in assay [1] and in assay [2] was “inactive” throughout.

In the case of `CC1[C@@H](O)[C@@H](O)C2[C@]3(C)C(C[C@H]4OC(=O)[C@H](O)[C@]1(O)[C@@]24C)C(C)(O)C[C@H](O)[C@H]3O` (stereo partly drawn), the Potency entry in assay [1] and in assay [2] was “inactive” in each case.

As for `CCC(NC(=O)CC(NC(=O)C(CO)NC(=O)C(CC)NC(=O)c1ccc[nH]1)c1ccccc1)C(=O)O` (stereo not drawn), the Potency result in assay [1] and in assay [2] was “inactive” in each case.

Turning to `CC1(C)CC[C@]2(C(=O)O)CC[C@]3(C)C(=CCC4[C@@]5(C)C[C@H](O)[C@H](O[C@@H]6OC[C@H](O)[C@H](O)[C@H]6O)[C@@](C)(CO)C5CC[C@]43C)[C@@H]2C1` (stereo partly drawn), the Potency entry in assay [1] and in assay [2] was “inactive” throughout.

Regarding `C[C@@H]1O[C@@H](O[C@H]2[C@H](O[C@H]3CC[C@@]4(C)C(CC[C@]5(C)C4CC=C4C6CC(C)(C)CC[C@]6(C(=O)O[C@@H]6O[C@H](CO[C@@H]7O[C@H](CO)[C@@H](O[C@@H]8O[C@@H](C)[C@H](O)[C@@H](O)[C@H]8O)[C@H](O)[C@H]7O)[C@@H](O)[C@H](O)[C@H]6O)CC[C@]45C)[C@]3(C)CO)OC[C@H](O)[C@@H]2O)[C@H](O)[C@H](O)[C@H]1O` (stereo partly drawn), the activity change, negative = inhibition in assay [1] was 20.6% [at 19.1 µM]; in assay [2] it was 37.8% [at 10.7 µM].

Turning to `C[C@@H]1O[C@@H](O[C@@H]2[C@@H](O)[C@H](O[C@@H]3[C@@H](O)[C@@H](O)[C@H](O[C@H]4[C@H](OC(=O)[C@]56CCC(C)(C)C[C@H]5C5=CCC7[C@@]8(C)C[C@H](O)[C@H](O[C@@H]9O[C@@H](C)[C@H](O)[C@@H](O)[C@H]9O)[C@@](C)(CO)C8CC[C@@]7(C)[C@]5(C)C[C@H]6O)O[C@H](C)[C@H](O)[C@@H]4O)O[C@H]3C)OC[C@H]2O)[C@H](O)[C@H](O)[C@H]1O` (stereo partly drawn), the activity change, negative = inhibition in assay [1] was -9.55% [at 19.1 µM]; in assay [2], 4.29% [at 10.7 µM].

Regarding `COc1cc2c(cc1O)C1(Cc3ccc4c(c3C1=O)OCO4)N(C)CC2` (stereo not drawn), the Potency result in assay [1] and in assay [2] was “inactive” each time.

Regarding `C=C1C2(CCC(=O)OC2(C)C)CC(OC(=O)/C(C)=C/C)C2(C)C13OC14C(=O)OC(C)(C(=O)C12C(=O)OC4C)C3OC(C)=O` (stereo not drawn), the Potency result in assay [1] and in assay [2] was “inactive” in each case.

For the compound `CN1C(=O)c2ccccc2-n2c(nc3ccccc3c2=O)/C1=C/c1ccccc1`, the Potency entry in assay [1] and in assay [2] was “inactive” in each case.

With `CCOC(=O)[C@H]1O[C@@H]1C(=O)N[C@@H](CC(C)C)C(=O)NCCC(C)C`, the Potency result in assay [1] and in assay [2] was “inactive” each time.

Take `C[C@@H]1O[C@@H](O[C@@H]2[C@@H](O)[C@@H](O)[C@H](O[C@@H]3[C@@H](O)[C@@H](O[C@]4(CO)O[C@H](CO)[C@@H](O)[C@@H]4OC(=O)/C=C/c4ccc(O)cc4)O[C@H](CO)[C@H]3OC(=O)/C=C/c3ccc(O)cc3)O[C@H]2C)[C@H](O)[C@H](O)[C@H]1O`: the Potency entry in assay [1] and in assay [2] was “inactive” in each case.

Regarding `Cc1nnc(C(C)C)n1C1CC2CCC(C1)N2CCC(NC(=O)C1CCC(F)(F)CC1)c1ccccc1` (stereo not drawn), the Potency result in assay [1] and in assay [2] was “inactive” each time.

For `C=C(C(=O)OC)C1CCC2(C)C(O[C@@H]3O[C@H](CO)[C@@H](O)[C@H](O)[C@H]3O)CC(=O)C(C)C2C1O` (stereo partly drawn), the Potency entry in assay [1] and in assay [2] was “inactive” each time.

Turning to `Cc1nn(C)c2c1C(c1ccc(C(F)(F)F)cc1)C(C#N)=C(N)O2` (stereo not drawn), the Potency entry in assay [1] and in assay [2] was “inactive” each time.

On to `COc1c2c(c(C)c3c1C(=O)OC3)O[C@@]1(C)C[C@@H](O)[C@]34O[C@](OC)(CC[C@]3(C)[C@H]1C2)OC4(C)C`, for which the Potency result in assay [1] and in assay [2] was “inactive” in each case.

For `C/C=C(\C)C(=O)O[C@@H](C)[C@H]1CC[C@]2(O)C3CCC4C[C@@H](OC5CC(OC)C(OC6CC(OC)C(OC7CC(OC)C(OC8OC(C)C(OC9OC(CO)C(O)C(O)C9O)C(OC)C8O)C(C)O7)C(C)O6)C(C)O5)CC[C@]4(C)C3[C@H](O)[C@@H](O)[C@]12C` (stereo partly drawn), the activity change, negative = inhibition in assay [1] is -1.05% [at 19.1 µM]; in assay [2] it was 6.1% [at 10.7 µM].

With `C[C@@H]1C/C=C/C=C\C=C\C=C\[C@H](O[C@@H]2O[C@H](C)[C@@H](O)[C@H](N)[C@@H]2O)C[C@@H]2O[C@](O)(C[C@@H](O)C[C@H]3O[C@@H]3/C=C/C(=O)O1)C[C@H](O)[C@H]2C(=O)O`, the Potency result in assay [1] and in assay [2] was “inactive” throughout.

`COc1ccc2c(c1)O[C@H](O[C@@H]1O[C@H](CO)[C@@H](O)[C@H](O)[C@H]1O)C(=O)N2`: the Potency entry in assay [1] and in assay [2] was “inactive” in each case.

Regarding `O=C(CCO[C@@H]1O[C@H](CO)[C@@H](O)[C@H](O)[C@H]1O)c1ccc(O)cc1`, the Potency entry in assay [1] and in assay [2] was “inactive” each time.

Take `C/C=C1/[C@H](O[C@@H]2O[C@H](CO)[C@@H](O)[C@H](O)[C@H]2O)OC=C(C(=O)OC)[C@H]1CC(=O)O[C@@H]1O[C@H](CO)[C@@H](O)[C@H](O)[C@H]1O`: the Potency result in assay [1] and in assay [2] was “inactive” throughout.

`CC(C)NC[C@H](O)COc1ccc(CCOCC2CC2)cc1`: the Potency result in assay [1] and in assay [2] was “inactive” throughout.

With `c1nc(NC2CCCCCC2)c2cc(CNC[C@H]3CCCO3)sc2n1`, the Potency result in assay [1] and in assay [2] was “inactive” throughout.

Regarding `NCCOCCOCCNC(=O)Cc1ccc(Nc2nc(NCc3ccc(F)cc3)nc(NCC3CCCCC3)n2)cc1`, the Potency entry in assay [1] and in assay [2] was “inactive” each time.
